Test results taken from PubChem BioAssay (Tox21).
Several values for one entry are separate records, joined by “and”; a condition that tells them apart may be missing. Equal entries are not always repeated. Inconclusive results are not listed. Where a call stands in place of a potency, no number is given. Activity calls are given as the source filed them. Unless noted, the call rests on the fitted dose curve.

What was measured:
[1] = Nuclear factor erythroid 2-related factor 2/antioxidant responsive element (Nrf2/ARE) small molecule agonists: qHTS cell viability counter screen in human keratinocytes (AID 1919968; active means well fitted curve in the direction sought with a large enough effect in the repeat runs; an effect the other way counts as inactive or inconclusive; further: nearly all actives have a fitted effect of over 55% in size; further: potency means the concentration at half of the fitted maximal effect)
Method in brief: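 Measured as CellTiter-Fluor fluorescence, this readout tracks cytotoxicity in the same wells as the ARE-luciferase screen. HaCaT reporter cells (1,500/well) received compounds after a 5 h pre-incubation and were exposed for 23 h.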

[2] = molecular target: Gonadotropin-releasing hormone receptor (Homo sapiens) (UniProt P30968); assay: Human gonadotropin-releasing hormone receptor (GnRHR) small molecule agonists, calcium flux assay in GnRHR-HEK293 cells (AID 1920063); further: nearly all actives have a fitted effect of over 35% in size
Sequence of Gonadotropin-releasing hormone receptor (Homo sapiens) (P30968 whole entry, looked up): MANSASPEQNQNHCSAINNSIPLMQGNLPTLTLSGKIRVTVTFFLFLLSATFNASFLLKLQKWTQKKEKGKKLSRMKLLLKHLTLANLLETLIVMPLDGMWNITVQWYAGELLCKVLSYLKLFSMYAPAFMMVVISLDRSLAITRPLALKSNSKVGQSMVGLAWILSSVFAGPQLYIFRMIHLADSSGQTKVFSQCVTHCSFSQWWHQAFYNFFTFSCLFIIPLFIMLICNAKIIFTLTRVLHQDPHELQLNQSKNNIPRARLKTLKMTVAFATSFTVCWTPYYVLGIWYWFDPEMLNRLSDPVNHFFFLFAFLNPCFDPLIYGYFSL
Method in brief: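 Fluorescence kinetics (480 nm excitation, 540 nm emission; 3 min, 1 s steps) report calcium mobilisation in human GnRHR-HEK293 cells in agonist mode. Dye incubation: 1 h, 37 C.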

[3] = molecular target: KiSS-1 receptor (Homo sapiens) (UniProt Q969F8); assay: Human kisspeptin (KISS1R) small molecule agonists, calcium flux assay in KISS1R-HEK293 cells (AID 1920064; active means well fitted curve in the direction sought with a large enough effect in the repeat runs; an effect the other way counts as inactive or inconclusive)
Sequence of KiSS-1 receptor (Homo sapiens) (Q969F8 whole entry, looked up): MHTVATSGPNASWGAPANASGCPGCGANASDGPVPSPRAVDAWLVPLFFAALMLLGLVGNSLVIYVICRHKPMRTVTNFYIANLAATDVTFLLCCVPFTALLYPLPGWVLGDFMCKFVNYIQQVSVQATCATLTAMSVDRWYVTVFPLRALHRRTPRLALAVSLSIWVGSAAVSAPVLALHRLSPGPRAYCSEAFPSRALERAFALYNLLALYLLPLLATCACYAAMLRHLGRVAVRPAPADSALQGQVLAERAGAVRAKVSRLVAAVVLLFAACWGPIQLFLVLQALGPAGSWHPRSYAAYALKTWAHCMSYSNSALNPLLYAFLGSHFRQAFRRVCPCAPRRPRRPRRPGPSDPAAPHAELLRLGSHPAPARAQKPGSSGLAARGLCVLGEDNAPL
Method in brief: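 Measures KISS1R agonism through calcium-sensitive dye fluorescence in stably transfected HEK293 cells, read for 3 min after pin-tool compound delivery; 15-point titrations in triplicate.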

[4] = G protein-coupled receptor (GPCR) small molecule agonists, calcium flux assay: HEK293 wild type cell line counter screen (AID 1920065)
Method in brief: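 Readout: fluorescence at 480 nm excitation/540 nm emission, sampled at 1 s intervals for 3 min. Cells had been cultured 18 h, then dye-loaded 1 h at 37 C before compound or ATP addition.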

[5] = p53 small molecule agonists, cell-based qHTS assay with rat liver microsomes (AID 1963578)
Method in brief: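 Cells carrying a p53 response element–beta-lactamase reporter were plated and rested 5 h, then dosed with compound in DMSO plus rat liver microsomes and NADPH, each at 0.5 mg/mL final. After 16 h at 37 C, LiveBLAzer substrate was added for 2 h.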

[6] = p53 small molecule agonists, cell-based qHTS assay with human liver microsomes: qHTS cell viability counter screen (AID 1963579); further: nearly all actives have a fitted effect of over 45% in size
Method in brief: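 Cytotoxicity counter screen: p53RE-bla, 4,000 cells/well; 5 h settle, 37 C/5% CO2; cpd + HLM 0.5 mg/mL + NADPH 0.5 mg/mL (final); 16 h, 37 C; CellTiter-Glo, 30 min RT, luminescence.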

[7] = p53 small molecule agonists, cell-based qHTS assay with rat liver microsomes: qHTS cell viability counter screen (AID 1963580); further: nearly all actives have a fitted effect of over 45% in size
Method in brief: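 p53RE-bla HCT-116 cells were exposed 16 h at 37 C to compounds with rat liver microsomes (0.5 mg/mL) and NADPH (0.5 mg/mL). Viability was measured in the same wells as ATP content by CellTiter-Glo luminescence.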

[8] = p53 small molecule agonists, cell-based qHTS assay: qHTS cell viability counter screen (AID 1963581); further: nearly all actives have a fitted effect of over 45% in size
Method in brief: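 In the same plates used for the p53 bla reporter, HCT-116 cells given compounds for 16 h at 37 C received CellTiter-Glo; luminescence was recorded 30 min later at room temperature.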

[9] = p53 small molecule agonists, cell-based qHTS assay (AID 1963582; active means well fitted activation curve with a large enough effect in the signal ratio in the repeat runs, not every such curve was filed as active; the % refers to the signal ratio; further: potency means the concentration at half of the fitted maximal effect)
Method in brief: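 Compounds are pin-transferred in DMSO onto p53RE-bla cells and incubated 16 h at 37 C. The B/G FRET beta-lactamase substrate is then applied for 2 h at RT and fluorescence recorded.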

[10] = molecular target: 5-hydroxytryptamine receptor 2A (Homo sapiens) (UniProt P28223); assay: 5-hydroxytryptamine receptor 2A (HTR2A) small molecule antagonists, cell-based qHTS assay (AID 1963586); further: nearly all actives have a fitted effect of over 45% in size
Sequence of 5-hydroxytryptamine receptor 2A (Homo sapiens) (P28223 whole entry, looked up): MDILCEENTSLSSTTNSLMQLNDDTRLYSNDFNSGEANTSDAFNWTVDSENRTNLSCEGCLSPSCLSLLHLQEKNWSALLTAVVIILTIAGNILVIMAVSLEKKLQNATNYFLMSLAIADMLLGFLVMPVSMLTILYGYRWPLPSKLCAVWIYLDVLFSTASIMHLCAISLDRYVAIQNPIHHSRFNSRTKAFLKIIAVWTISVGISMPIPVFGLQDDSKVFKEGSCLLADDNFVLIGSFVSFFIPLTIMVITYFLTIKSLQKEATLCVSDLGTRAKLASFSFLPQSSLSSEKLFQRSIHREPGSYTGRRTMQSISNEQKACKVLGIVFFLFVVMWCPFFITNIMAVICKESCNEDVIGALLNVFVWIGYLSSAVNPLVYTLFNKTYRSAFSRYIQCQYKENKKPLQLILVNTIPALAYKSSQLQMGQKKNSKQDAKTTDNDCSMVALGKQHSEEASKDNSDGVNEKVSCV
Method in brief: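 Antagonist-mode intracellular calcium assay: DOI (4 nM) added after 5 min compound pre-incubation at room temperature to dye-loaded HTR2A-CHO cells. Fluorescence followed for 3 min, sampled every second.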

[11] = molecular target: 5-hydroxytryptamine receptor 2A (Homo sapiens) (UniProt P28223); assay: 5-hydroxytryptamine receptor 2A (HTR2A) small molecule agonists, cell-based qHTS assay (AID 1963587); further: nearly all actives have a fitted effect of over 30% in size
Method in brief: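 CHO cells stably expressing human HTR2A, plated 18 h, loaded with calcium dye 1 h at 37 C. Agonist mode: compounds added and intracellular calcium fluorescence recorded kinetically for 2 min at 1 sec intervals.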

[12] = molecular target: Muscarinic acetylcholine receptor M1 (Homo sapiens) (UniProt P11229); assay: Cholinergic receptor muscarinic 1 (CHRM1) small molecule antagonists, cell-based qHTS assay (AID 1963588); further: nearly all actives have a fitted effect of over 40% in size; further: potency means the concentration at half of the fitted maximal effect
Sequence of Muscarinic acetylcholine receptor M1 (Homo sapiens) (P11229 whole entry, looked up): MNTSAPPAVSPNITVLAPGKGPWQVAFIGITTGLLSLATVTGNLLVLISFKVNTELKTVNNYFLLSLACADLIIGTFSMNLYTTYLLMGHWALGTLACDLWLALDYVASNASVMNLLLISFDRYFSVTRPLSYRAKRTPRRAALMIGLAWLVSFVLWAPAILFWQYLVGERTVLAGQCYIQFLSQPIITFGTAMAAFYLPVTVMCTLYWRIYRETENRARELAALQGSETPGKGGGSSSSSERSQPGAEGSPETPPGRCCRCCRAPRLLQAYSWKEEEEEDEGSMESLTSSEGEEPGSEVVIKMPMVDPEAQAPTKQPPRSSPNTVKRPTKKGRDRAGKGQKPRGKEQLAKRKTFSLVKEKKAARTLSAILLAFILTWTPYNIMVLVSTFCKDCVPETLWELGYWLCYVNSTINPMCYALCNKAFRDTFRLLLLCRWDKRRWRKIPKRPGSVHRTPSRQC
Method in brief: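 CHRM1-CHO calcium-flux assay, antagonist mode. Cells were seeded 18 h, dye-loaded 1 h at 37 C and given compound for 5 min at RT, then acetylcholine was added at 50nM. FDSS fluorescence was read 3 min; 15 concentrations, three runs.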

[13] = molecular target: Muscarinic acetylcholine receptor M1 (Homo sapiens) (UniProt P11229); assay: Cholinergic receptor muscarinic 1 (CHRM1) small molecule agonists, cell-based qHTS assay (AID 1963589); further: nearly all actives have a fitted effect of over 35% in size
Method in brief: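 Each compound was tested at 15 concentrations across three independent runs on dye-loaded CHO cells stably expressing human CHRM1, reading intracellular calcium fluorescence kinetically at 1 sec intervals.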

[14] = cAMP Responsive Elements (CRE) small molecule agonists, cell-based qHTS assay (AID 1963590)
Method in brief: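 Cell line: CRE-bla HEK 293T; medium DMEM/10% dialyzed FBS/0.1 mM NEAA/1 mM pyruvate/25 mM HEPES; 3 h compound exposure; beta-lactamase FRET readout after 2 h substrate loading at RT.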

[15] = cAMP Responsive Elements (CRE) small molecule antagonists, cell-based qHTS assay (AID 1963591; active means well fitted inhibition curve with a large enough effect in the signal ratio in the repeat runs, not every such curve was filed as active; the % refers to the signal ratio)
Method in brief: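 Inhibition of NKH477-driven (0.25 uM final) CRE-beta-lactamase signal in HEK293T cells, 3 h compound exposure at 37 °C, detected by FRET substrate fluorescence.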

[16] = molecular target: Beta-2 adrenergic receptor (Homo sapiens) (UniProt P07550); assay: Adrenergic beta2 receptor (ADRB2) small molecule antagonists, cell-based qHTS assay (AID 1963592); further: series mostly up to about 92 µM; nearly all actives have a fitted effect of over 50% in size
Sequence of Beta-2 adrenergic receptor (Homo sapiens) (P07550 whole entry, looked up): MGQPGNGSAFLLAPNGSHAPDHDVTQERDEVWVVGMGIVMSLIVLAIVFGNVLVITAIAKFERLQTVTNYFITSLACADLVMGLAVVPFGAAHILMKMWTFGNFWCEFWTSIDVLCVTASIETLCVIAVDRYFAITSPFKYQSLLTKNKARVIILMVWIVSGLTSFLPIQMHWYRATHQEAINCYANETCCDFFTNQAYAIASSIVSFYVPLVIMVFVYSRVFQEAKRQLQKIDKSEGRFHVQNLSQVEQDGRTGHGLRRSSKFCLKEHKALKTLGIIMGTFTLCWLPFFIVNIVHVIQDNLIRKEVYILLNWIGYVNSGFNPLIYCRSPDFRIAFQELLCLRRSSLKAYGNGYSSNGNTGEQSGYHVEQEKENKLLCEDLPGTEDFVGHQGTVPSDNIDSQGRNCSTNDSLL
Method in brief: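 Cells (CHO, stable ADRB2 overexpression) incubated 18-20hr at 37C; compounds added from DMSO; agonist mix (1nM isoproterenol, 100uM IBMX, 25uM Ro-20-1724) added; 0.5hr RT; d2-cAMP and anti-cAMP-cryptate added; 1hr RT; 665/615 nm read.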

[17] = molecular target: Beta-2 adrenergic receptor (Homo sapiens) (UniProt P07550); assay: Adrenergic beta2 receptor (ADRB2) small molecule agonists, cell-based qHTS assay (AID 1963593);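 further: CHO cells stably overexpressing human ADRB2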
Method in brief: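 CHO cells stably over-expressing ADRB2 were plated overnight at 37C, then dosed with compounds plus a stimulation mix containing 100uM IBMX and 25uM Ro-20-1724 for 0.5hr at room temperature. cAMP was measured by HTRF competition, 1hr.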

[18] = molecular target: D(2) dopamine receptor (Homo sapiens) (UniProt P14416); assay: Dopamine D2 receptor (DRD2) small molecule agonists, cell-based qHTS assay (AID 1963594); further: nearly all actives have a fitted effect of over 35% in size
Sequence of D(2) dopamine receptor (Homo sapiens) (P14416 whole entry, looked up): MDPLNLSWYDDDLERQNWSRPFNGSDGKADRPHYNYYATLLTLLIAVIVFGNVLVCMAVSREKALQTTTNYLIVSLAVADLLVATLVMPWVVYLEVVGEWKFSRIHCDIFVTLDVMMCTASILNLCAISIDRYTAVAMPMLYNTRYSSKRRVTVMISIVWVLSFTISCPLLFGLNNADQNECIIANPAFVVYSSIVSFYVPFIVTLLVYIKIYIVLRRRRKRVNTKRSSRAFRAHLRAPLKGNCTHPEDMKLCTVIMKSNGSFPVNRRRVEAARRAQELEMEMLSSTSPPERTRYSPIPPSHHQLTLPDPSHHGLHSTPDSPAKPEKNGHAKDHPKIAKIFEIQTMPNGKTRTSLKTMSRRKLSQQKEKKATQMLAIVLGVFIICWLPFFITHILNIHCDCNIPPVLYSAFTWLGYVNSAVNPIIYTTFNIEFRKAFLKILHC
Method in brief: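 HEK293 cells stably expressing human DRD2, pre-treated with PDE inhibitor Ro20-1724 (0.1 mM final) and compound 10 min at room temperature, then stimulated with NKH477 (200nM […]) for 30 min. cAMP read by HTRF (665/620 nm).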

[19] = molecular target: D(2) dopamine receptor (Homo sapiens) (UniProt P14416); assay: Dopamine D2 receptor (DRD2) small molecule antagonists, cell-based qHTS assay (AID 1963595; active means well fitted inhibition curve with a large enough effect in the signal ratio in the repeat runs, with a control signal flat; the % refers to the signal ratio)
Method in brief: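 HTRF cAMP read-out at 665 and 620 nm emission (340 nm excitation). Antagonist mode: compounds were tested against 12 nM quinpirole in DRD2-HEK293 cells, with 200 nM NKH477 raising cAMP and 0.1 mM Ro20-1724 blocking its breakdown.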

[20] = p53 small molecule agonists, cell-based qHTS assay with human liver microsomes (AID 1963577)
Method in brief: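 Fluorescence of the beta-lactamase reporter in p53RE-bla cells, detected with LiveBLAzer substrate (2 h, room temperature, dark), served as the read-out after 16 h compound exposure at 37 C with human liver microsomes and NADPH, each 0.5 mg/mL final.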

Row | Compound | Potency [1] | Potency [2] | Potency [3] | Potency [4] | Potency [5] | Potency [6] | Potency [7] | Potency [8] | Potency [9] | Potency [10] | Potency [11] | Potency [12] | Potency [13] | Potency [14] | Potency [15] | Potency [16] | Potency [17] | Potency [18] | Potency [19] | Potency [20]
1 | CN(C)CCc1ccc(O)cc1 | inactive | inactive | inactive | inactive | inactive | inactive | inactive | inactive | inactive | inactive | inactive | inactive | inactive | inactive | inactive | inactive | inactive | inactive | inactive | 
2 | CC(C)c1ccc(O)cc1 | inactive | inactive | inactive | inactive | inactive | inactive | inactive |  | inactive | inactive | inactive | inactive | inactive | inactive | inactive | inactive | inactive | inactive | inactive | inactive
3 | Cc1ccc(O)c(C)c1 | inactive | inactive | inactive | inactive | inactive | inactive |  |  | inactive |  | inactive | inactive | inactive | inactive | inactive | inactive |  | inactive | inactive | inactive
4 | CC[n+]1c(-c2ccccc2)c2cc(N)ccc2c2ccc(N)cc21 | 48.3 µM (active) and 7.5 µM (active) | inactive | inactive | inactive |  | inactive |  | inactive |  | inactive | inactive | 8.36 µM (active) and 9.18 µM (active) | inactive | inactive |  |  |  |  |  | inactive
5 | CCCCC(CC)COC(=O)c1c(Br)c(Br)c(Br)c(Br)c1C(=O)OCC(CC)CCCC (stereo not given) | inactive | inactive | inactive | inactive | inactive | inactive |  |  | inactive | inactive | inactive | inactive | inactive | inactive | inactive | inactive | inactive |  | inactive | inactive
6 | CN(C)c1ccc(C(=O)c2ccc(N(C)C)cc2)cc1 | inactive | inactive | inactive | inactive | inactive | inactive | inactive |  | 11.4 µM (active) |  | inactive | inactive | inactive |  | inactive | inactive | inactive |  |  | inactive
7 | CCN(Cc1ccc(Cl)nc1)/C(=C/[N+](=O)[O-])NC | inactive | inactive | inactive | inactive |  | inactive |  | inactive | inactive | inactive | inactive | inactive | inactive | inactive | inactive | inactive |  | inactive | inactive | inactive
